# Among all 2,100 compounds or so, about 1,100 (52%) were called active. About 27% were inconclusive and are not listed. The set was probably picked from earlier hits. This is one part of the list. Values without a mark were called inactive. Calls come from the whole dose curve; as a rule, active = well fitted inhibition curve with a large enough effect; inconclusive = small, poorly fitted or top-dose-only effect; inactive = no such curve, though single readings can be large or run the other way.
# Target: DNA dC->dU-editing enzyme APOBEC-3G (Homo sapiens) (UniProt Q9HC16)
# Sequence (Q9HC16 whole entry, looked up): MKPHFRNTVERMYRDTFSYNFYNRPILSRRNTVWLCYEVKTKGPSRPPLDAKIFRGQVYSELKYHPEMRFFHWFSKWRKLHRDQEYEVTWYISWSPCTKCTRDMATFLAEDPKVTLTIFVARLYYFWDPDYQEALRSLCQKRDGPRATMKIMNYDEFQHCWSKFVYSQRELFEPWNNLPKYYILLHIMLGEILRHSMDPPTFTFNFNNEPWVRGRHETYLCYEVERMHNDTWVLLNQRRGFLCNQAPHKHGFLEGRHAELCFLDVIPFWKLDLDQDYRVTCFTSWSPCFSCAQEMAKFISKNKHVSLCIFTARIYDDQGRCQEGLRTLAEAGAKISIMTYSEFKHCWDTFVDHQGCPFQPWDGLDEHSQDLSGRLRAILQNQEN
# Test: qHTS for inhibitors of Vif-A3G interactions: Cherry picks counterscreen;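 note: hits raise yellow fluorescence by blocking Vif-driven A3G-eYFP degradation; nearly all actives have a fitted effect of over 70% in size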;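 for max response: max response given as percent of control signal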
# Details: HeLa A3G-eYFP + Vif (tagged APOBEC3G with the HIV-1 protein that degrades it), eYFP fluorescence, 24 h
# Outline: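 Readout is eYFP fluorescence (488 nm excitation, 500-530 nm emission) measured on Acumen Explorer after 24 h compound exposure, several concentrations, at 37 deg C. Cells: HeLa stably co-expressing Vif and C-terminally eYFP-tagged A3G; MG132 positive control.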
# Potency is the fitted concentration of half-maximal effect.
SMILES,Potency,max response
CC1CC(=O)C2=C(C1)OC(N)=C(C#N)C2c1coc2ccccc2c1=O (stereo not given),,-19.2%
COc1ccc(C(=O)Nc2cc(C(C)=O)c(/C=C/N(C)C)oc2=O)cc1,9.94 µM (active),
CCc1cc[n+](-c2nc3ccccc3nc2[N-]S(=O)(=O)c2ccc(Br)s2)cc1,23.1 µM (active),
COc1cc(/C=C(\C#N)c2nc3ccccc3s2)ccc1OCC(=O)Nc1ccccc1,15.8 µM (active),
Cc1ccc2nc(/C(C#N)=C/c3ccc(-c4ccc(C(=O)OC(C)C)cc4)o3)[nH]c2c1,3.66 µM (active),
Cc1cc(N(C)C)c(C)cc1/C=C/c1ccnc2ccccc12,10.3 µM (active),
O=S(=O)(Nc1nc2ccccc2nc1N1CCN(c2ccccn2)CC1)c1ccc(Cl)cc1,16.4 µM (active),
CN(C)c1ccc(C2C=C(c3ccc(Cl)cc3OC(F)F)Nc3ncnn32)cc1 (stereo not given),15.8 µM (active),
O=[N+]([O-])c1ccc(-c2ccc(/C=N/Nc3nc(NCc4ccccc4)nc(N4CCOCC4)n3)o2)cc1,10.3 µM (active),
CCOc1ccc(NC(=O)Cn2c(=O)n(Cc3ccc(C(=O)NCc4ccc(C)cc4)cc3)c(=O)c3ccccc32)cc1,13 µM (active),
COc1ccc(COc2cc(-c3cccc(OC)c3)nc3ccc(NC(=O)C(C)C)cc23)cc1,4.98 µM (active),
COc1cc(C(=O)Nc2ccc3ccccc3c2)cc(OC)c1OC,1.58 µM (active),
O=C1CC(c2ccccc2)Cc2[nH]c(=O)c(-c3nc(-c4cccc(Cl)c4)cs3)cc21 (stereo not given),2.59 µM (active),
Cc1cc(C)cc(NC2=NC3(CCCCC3)N=C(N)N2)c1,19.8 µM (active),
CN1CCc2c(sc(NC(=O)CSc3ccc(F)cc3)c2-c2nc3ccccc3s2)C1,2.59 µM (active),
CN(C)c1ccc(/C=C2\Cc3ccccc3C2=O)cc1,2.59 µM (active),
Cc1ccc(/C=C/c2ccc(N(C)C)cc2)[n+](C)c1,17.7 µM (active),
O=C(COC(=O)C12CC3CC(CC(Cl)(C3)C1)C2)N1CCCCC1,,-19.2%
COc1cc(/C=C2/SC(=S)N(CCC(=O)Nc3ccccc3)C2=O)cc(OC)c1OC,20.6 µM (active),
Fc1cccc(F)c1/C=N/NC(=S)Nc1cccnc1,,-2.63%

SMILES,Potency,max response
COc1cccc(-c2cnc3c(NC=O)cc(-c4cc(OC)c(OC)c(OC)c4)cn23)c1,9.94 µM (active),
O=c1c2ccccc2sc2ccc(NCCCN3CCOCC3)cc12,23.1 µM (active),
CCCCN(CCC(=O)O)c1ccc(/C=C/c2ccnc3ccccc23)cc1,18.4 µM (active),
O=C(c1ccccc1F)n1c2c(c3ccccc31)CCCC2,15.8 µM (active),
CN(C)c1ccc(/C=C/c2ccnc3cc(Cl)ccc23)cc1,8.2 µM (active),
O=C(N/N=C/c1cccs1)c1n[nH]c2c1CCC2,4.44 µM (active),
COc1cc(C=C2C(=O)c3ccccc3C2=O)cc(OC)c1OC,,-6.19%
COc1cc(Cl)c(C)cc1Nc1nc2ccccc2nc1NS(=O)(=O)c1ccccc1,20.6 µM (active),
N#C/C(=C/c1ccc(N2CCCCC2)o1)c1cccc(F)c1,5.17 µM (active),
Cn1cc(/C=C/c2ccnc3ccccc23)c2ccccc21,20.6 µM (active),
O=C1c2ccccc2C(=O)c2c(/C=C/N3CCCCC3)ccnc21,23.1 µM (active),
O=C(NCc1cccc(F)c1)c1cccc2c1C(=O)c1ccc(N3CCCC3)cc1S2(=O)=O,17.7 µM (active),
COc1cc2c(cc1OC)CN(C(=O)c1cc(=O)c3ccccc3o1)CC2,15.8 µM (active),
C=CCOC(=O)C1=C(C)Nc2nnnn2C1c1cccs1 (stereo not given),,-7.35%
CCn1c(SCC(=O)c2c[nH]c3ccccc23)nnc1-c1cccs1,18.4 µM (active),
COc1cccc(C(=O)c2sc3nc(-c4ccccc4)cc(C(F)(F)F)c3c2N)c1,0.92 µM (active),
CN(C)C(=O)c1cccc(-c2cnc3c(NC=O)cc(-c4ccccc4F)cn23)c1,,-0.0482%
Cc1ccc(C(=O)NC2c3ccccc3-c3ccccc32)cc1,1.98 µM (active),
C1=Cc2ccccc2/C1=C\c1cc2c3c(c1)CCCN3CCC2,13 µM (active),
COc1cccc(N2CCN(Cc3nc4scc(-c5ccccc5)c4c(=O)[nH]3)CC2)c1,12.5 µM (active),

SMILES,Potency,max response
CCOC(=O)c1c(-c2ccc(C)cc2)csc1NC(=O)/C(C#N)=C/c1ccc(O)c(OC)c1,,57.5%
COc1ccccc1N=C1NC(=O)/C(=C/c2ccc(N(C)C)cc2)S1,,38.1%
O=C1N/C(=N\N=C\c2ccco2)SC1Cc1ccccc1[N+](=O)[O-] (stereo not given),,-1.06%
CCc1ccc2nc(N(CCCN(C)C)C(=O)c3ccc(S(=O)(=O)N(C)C4CCCCC4)cc3)sc2c1,,5.65%
COc1ccc2ccccc2c1C1NC(=O)c2ccccc2N1 (stereo not given),4.98 µM (active),
CCOc1ccccc1Oc1nc(C)nc2c1oc1ccccc12,2.91 µM (active),
N#Cc1c(C(F)(F)F)cc(-c2cccs2)nc1SCC(=O)Nc1ccc(Cl)cc1,10.3 µM (active),
CCN(CC)c1ccc2cc(-c3nc4sc5c(c4c(=O)[nH]3)CCC(C(C)(C)C)C5)c(=O)oc2c1 (stereo not given),,48%
Cc1[nH]c2ccccc2c1/C=C/c1ccc2ccccc2n1,16.4 µM (active),
CCOCCC(=O)Nc1ccc2c(c1)c(=O)n(C)n2C/C=C/c1ccccc1,11.2 µM (active),
COc1ccc2o/c(=N/NC(=O)c3cccs3)c(C(N)=O)cc2c1,12.5 µM (active),
CCOC(=O)N1CCN(c2c(NCc3ccc(F)cc3)c(=O)c2=O)CC1,14 µM (active),
COc1ccc(C(=O)c2ccc(OC)c(OC)c2OC)cc1,2.23 µM (active),
CN(C)c1ccc(/C=C2\SC(=S)N(Nc3ncc(C(F)(F)F)cc3Cl)C2=O)cc1,5.17 µM (active),
COc1cc(C2Nc3ccc4ncccc4c3C3=C2C(=O)CCC3)cc(OC)c1O (stereo not given),11.2 µM (active),
O=c1[nH]c(NCc2ccco2)nnc1Cc1ccccc1Cl,15.8 µM (active),
O=C(NC1CCCCC1)c1cccc2c1C(=O)c1ccc(N3CCC(Cc4ccccc4)CC3)cc1S2(=O)=O,15.8 µM (active),
CCn1c(CNC(=O)c2cc(OC)c(OC)c(OC)c2)cc2cc(C)ccc21,,-10.2%
COc1ccc(C(=O)c2sc3nc(-c4ccc(C)cc4)cc(C(F)(F)F)c3c2N)cc1,0.731 µM (active),
CCOc1ccc2nc(N3C(=O)/C(=C/c4ccc(Cl)cc4)NC3=S)sc2c1,18.4 µM (active),

# Source: PubChem BioAssay AID651813 (National Center for Advancing Translational Sciences (NCATS), 2012)
